Results reported in PubChem BioAssay (Tox21).
Records with an inconclusive call do not appear. The source made the active and inactive calls. Calls come from the whole dose curve.

The compounds below were run against Vitamin D3 receptor (Homo sapiens) (UniProt P11473) (assay: qHTS assay to identify small molecule agonists of the vitamin D receptor (VDR) signaling pathway (AID 743222)). Details: HEK293T VDR-UAS-bla, beta-lactamase FRET ratio, 16 h; series mostly up to 63.5 µM; activation: at the top concentration.
Description: National Center for Advancing Translational Sciences [NCATS]
NIH Chemical Genomics Center [NCGC]
U.S. Environmental Protection Agency [EPA]
National Institutes of Environmental Health Sciences [NIEHS]
National Toxicology Program [NTP]
U.S. Food and Drug Administration [FDA]
The vitamin D receptor (VDR), a member of nuclear hormone receptor superfamily, plays a critical role in calcium homeostasis and bone metabolism. It is also involved in cell differentiation and growth, and thrombogenicity.
Tox21 Assay Protocol Summary:
VDR-bla cells were dispensed at 2,000 cells/6 uL/well into black wall/clear-bottom 1536-well plates using a Multidrop Combi (Thermo Fisher Scientific, Waltham, MA) dispenser. After the assay plates were incubated at a 37C and 5% CO2 for 4 h, 23 nL of compounds dissolved in DMSO, positive controls or DMSO only was transferred to the assay plate by a Pintool station (Kalypsys, San Diego, CA). The plates were incubated at 37C and 5% CO2 for 16 h. After 1 uL of LiveBLAzerTM B/G FRET substrate was added using a Bioraptr Flying Reagent Dispenser (FRD) workstation (Beckman Coulter, Indianapolis, IN, USA), the plates were incubated at room temperature for 2 h, and fluorescence intensity was measured by an Envision plate reader (PerkinElmer, Shelton, CT).
% is set by controls: 0 for no effect and ±100 for the full control effect.

Chain of Vitamin D3 receptor (Homo sapiens) (P11473 whole entry, looked up): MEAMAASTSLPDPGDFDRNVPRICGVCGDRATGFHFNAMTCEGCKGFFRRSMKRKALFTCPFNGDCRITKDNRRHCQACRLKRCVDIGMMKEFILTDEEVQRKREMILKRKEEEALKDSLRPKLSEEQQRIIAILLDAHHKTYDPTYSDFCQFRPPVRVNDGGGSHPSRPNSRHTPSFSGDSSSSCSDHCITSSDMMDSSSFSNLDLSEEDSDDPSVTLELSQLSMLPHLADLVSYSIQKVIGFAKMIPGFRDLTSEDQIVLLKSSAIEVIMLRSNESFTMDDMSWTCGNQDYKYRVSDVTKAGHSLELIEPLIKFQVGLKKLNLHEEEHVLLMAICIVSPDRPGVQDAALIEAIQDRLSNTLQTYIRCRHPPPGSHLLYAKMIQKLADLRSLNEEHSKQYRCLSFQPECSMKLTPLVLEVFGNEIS

| SMILES | activation | Potency |
| --- | --- | --- |
| Cc1c(C)n(Cc2ccccc2)c2ccc(C(=O)OCCN(C)C)cc12 | -0.337% (inactive) |  |
| CSc1ccc2c(c1)N(CCC1CCCCN1C)c1ccccc1S2 (stereo not given) |  | inactive |
| c1ccc(Nc2cccc3ccccc23)cc1 |  | inactive |
| c1ccc(Sc2ccccc2)cc1 | 0.618% (inactive) |  |
| CN(C)CCCN1c2ccccc2Sc2ccc(C(F)(F)F)cc21 | -17.9% (inactive) |  |
| COC(=O)[C@]1(C)CCC[C@@]2(C)[C@H]1CC=C1C=C(C(C)C)CC[C@@H]12 | 0.873% (inactive) |  |
| CCCCCCCOC(=O)c1ccc(O)cc1 |  | inactive |
| CCCCN(CCCC)CCC(O)c1cc2c(Cl)cc(Cl)cc2c2cc(C(F)(F)F)ccc12 (stereo not given) | 0.574% (inactive) |  |
| CC1CCCCN1CCCOC(=O)c1ccc(OC2CCCCC2)cc1 (stereo not given) | -3.97% (inactive) |  |
| CCO[Si](CCCSSSSCCC[Si](OCC)(OCC)OCC)(OCC)OCC | -22.4% (inactive) |  |
| CCCSS/C(CCO)=C(\C)N(C=O)Cc1cnc(C)nc1N | -17.9% (inactive) |  |
| CCCCCCCC/C=C\CCCCCCCC(=O)OCCOC(=O)CCCCCCC/C=C\CCCCCCCC | -0.661% [at 81.1 µM] (inactive) |  |
| O=S(=O)(O)CCCN1CCOCC1 | 12.3% (inactive) |  |
| CCC(C)(C)c1cc(O)c(C(C)(C)CC)cc1O | -9.23% (inactive) |  |
| Oc1ccc(-c2ccccc2)c(Cl)c1 | 1.8% (inactive) |  |
| C=C(C)C(=O)OCCC[Si](Cl)(Cl)Cl | -3.58% [at 81.1 µM] (inactive) |  |
| O=C1Nc2ccc(Cl)cc2[C@@](C#CC2CC2)(C(F)(F)F)O1 | -2.36% (inactive) |  |
| CNC(=O)c1cc(Oc2ccc(NC(=O)Nc3ccc(Cl)c(C(F)(F)F)c3)cc2)ccn1 | -10.2% (inactive) |  |
| Clc1ccc(C(Cn2ccnc2)OCc2c(Cl)cccc2Cl)c(Cl)c1 (stereo not given) | -7.27% (inactive) |  |
| CCCCCCCC/C=C/CCCOC(C)=O | -16.4% (inactive) |  |

| SMILES | activation | Potency |
| --- | --- | --- |
| SCCCCCCCCS | 1.6% (inactive) |  |
| CC1(C)C(=O)N(Br)C(=O)N1Br | 0.944% (inactive) |  |
| O=C(O)CCCCCCC(=O)O | 8.07% [at 81.1 µM] (inactive) |  |
| CN(C)c1ccc(N=Nc2ccccc2C(=O)O)cc1 | -3.98% (inactive) |  |
| CCN(CC)CCNc1ccc(CO)c2sc3ccccc3c(=O)c12 | 9.18% (inactive) |  |
| NC(=O)c1nc(-c2cccc(-c3cc(F)ccc3OCC(F)(F)C(F)(F)F)c2)n[nH]1 | 0.774% (inactive) |  |
| CCCC(CC)CCCCCCCN (stereo not given) | 8.45% [at 81.1 µM] (inactive) |  |
| O=C1NC2CCCCN2C12CCN(CCCN1c3ccccc3CCc3ccc(Cl)cc31)CC2 (stereo not given) | 10% (inactive) |  |
| Clc1ccc(C(Cn2ccnc2)OCc2ccsc2Cl)c(Cl)c1 (stereo not given) | -9.07% (inactive) |  |
| CSc1c(Cl)c(Cl)c(Cl)c(Cl)c1Cl | -1.69% (inactive) |  |
| COC(=O)CC(C)CCC=C(C)C (stereo not given) | -18.3% (inactive) |  |
| CC(C)(C)CC(C)(C)c1ccccc1O | 3.16% [at 81.1 µM] (inactive) |  |
| O=C1OC(OC(=O)c2cccnc2Nc2cccc(C(F)(F)F)c2)c2ccccc21 (stereo not given) | -0.31% (inactive) |  |
| NCCCC(O)(P(=O)(O)O)P(=O)(O)O | 2.69% (inactive) |  |
| C[C@]12CC[C@H]3C(=CCc4cc(O)ccc43)[C@@H]1CCC2=O | -15.3% (inactive) |  |
| Cn1cnc2ncnc(N)c21 | -13.3% (inactive) |  |
| CCN1CCN(c2cc(-c3ccc(F)cc3)c3c(n2)CCCCCC3)CC1 | -1.01% [at 29.5 µM] (inactive) |  |
| CCCCCCCCCCCCCCNCCO | -17.6% (inactive) |  |
| CCCCCCCC/C=C\CCCCCCCC(=O)NCc1ccc(O)c(OC)c1 | 11.1% (inactive) |  |
| O=C(O)CC(=O)O | -8.69% (inactive) |  |
